HT1080NT lethal = kills 2HG-producing HT-1080-NT fibrosarcoma cells. Potency, µM (series often up to 46.1 µM), inactives show at the top dose activity, negative = less viability, actives largely listed as cytotoxic. HT-1080-NT fibrosarcoma viability, CellTiter-Glo ATP luminescence, 48 h. AID 686970. 360,000 tested, 1.6% active;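 note: NT is the 2HG producing partner of a matched IDH1 knockdown line; potency is the fitted concentration of half-maximal effect; 0% = DMSO-treated cells and -100% = media-only wells without cells; nearly all actives have a fitted effect of over 55% in size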
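HT-1080-NT fibrosarcoma cells (2HG-overproducing), 750 cells/well in RPMI with 5% FBS, dosed after 2 h and incubated 48 h at 37C. CellTiter-Glo luminescence normalized to DMSO and no-cell wells; concentration-response curves fitted and classed.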
ELG1 DNA repair = blocks ELG1-dependent DNA repair in HEK293T cells; HEK293T ELG1-luciferase reporter, luminescence, 16 h; DNA damage induced by 5-fluorouridine; AID 504467; Potency, µM (series often up to 46.1 µM), for the others: at the highest dose activity change, negative = inhibition, most hits filed as inhibitors; 330,000 tested, 2.3% active; note: potency is the fitted concentration of half-maximal effect; nearly all actives have a fitted effect of over 55% in size
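HEK293T cells expressing luciferase-tagged ELG1 (2,000/well) received 5-Fluorouridine plus compound or DMSO for 16 hr at 37 °C. Luciferase was read by ONE-Glo luminescence after 30 min at room temperature.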
DT40 TDP1 no CPT = qHTS for Inhibitors of human tyrosyl-DNA phosphodiesterase 1 (TDP1): qHTS in cells in absence of CPT; 420,000 tested, 15% active; AID 686978, 2013; DT40 Tdp1-/- hTDP1 cells, no CPT, ATP luminescence, 48 h; Potency, µM (top dose mostly 46.2 µM), without a hit: at the highest dose activity change, negative = growth inhibition, actives largely listed as inhibitors; note: potency is the fitted concentration of half-maximal effect; nearly all actives have a fitted effect of over 55% in size
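Chicken DT40 Tdp1-/- cells stably complemented with human TDP1 were seeded at 400 cells/well with DMSO in place of 20 nM camptothecin. After compound pinning, cells grew at least 48 hr at 37 °C; viability read by CellTiter-Glo luminescence.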
HT1080 IDH1KD tx = HT-1080 IDH1 knockdown cell toxicity (counter line); Potency, µM (doses to about 46.1 µM), for the others: at the top dose activity, negative = toxicity, actives largely listed as cytotoxic; HT-1080 IDH1 knockdown viability, ATP luminescence, 48 h; 360,000 tested, 2% active;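 note: potency is the fitted concentration of half-maximal effect; 0% = DMSO wells and -100% = cell-free medium wells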
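After a 2 h attachment period, IDH1KD HT-1080 cells took pin-transferred compound for 48 h at 37 °C; ATP-based luminescence after 10 min room-temperature reagent incubation reported viability.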
TDP1 cell CPT = growth inhibition of DT40 Tdp1-/-;hTDP1 cells with camptothecin (screen for TDP1 inhibitors). chicken DT40 Tdp1-/-;hTDP1 cells + 20 nM CPT, ATP luminescence, 48 h. Potency, µM (series often up to 46.2 µM), without a hit: top-dose activity change, negative = growth inhibition, actives largely listed as inhibitors. 420,000 tested, 12% active. AID 686979; note: potency is the fitted concentration of half-maximal effect; nearly all actives have a fitted effect of over 55% in size
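Cell growth measured by CellTiter-Glo luminescence after a minimum 48 h, 37 C compound exposure with 20 nM CPT in Tdp1-knockout DT40 cells stably expressing hTDP1, seeded 400/well; qHTS titration format.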
IL1B secr inh = blocks inflammasome-driven IL-1 beta release; THP-1 LPS/ATP IL-1B secretion, AlphaLISA, 16 h; hits give low values; AID 743279; 360,000 tested, 4.7% active; activity change, % at 57.5 µM; in the data active = activity change below about -50%; inconclusive = mostly about -30% to -49%
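THP-1 cells pretreated 1 hr with compounds (up to 57.5 uM final), then stimulated with LPS (250 ng/mL final) plus ATP (1.25 mM final); secreted IL-1B measured by AlphaLISA after 16 hr, decreased signal indicating inhibition.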
* marks the source's active call; other numbers are inactive results; u = inconclusive; x = not tested or not shown; [ ] = dose if it differs, or a comment. This is a sample that favours compounds with a hit; in the whole collection about 19% have one here. Unless noted, calls come from the whole dose curve; as a rule, active = well fitted curve in the direction sought with a large enough effect; inconclusive = small, poorly fitted or top-dose-only effect, or another doubt; inactive = no such curve, though single readings can be large; an effect the other way counts as inactive or inconclusive. Unless noted, % is set by controls: 0 for no effect and ±100 for the full control effect.

SMILES	HT1080NT lethal	ELG1 DNA repair	DT40 TDP1 no CPT	HT1080 IDH1KD tx	TDP1 cell CPT	IL1B secr inh
COc1cc(OC)c(NS(=O)(=O)c2cc(C(=O)NCCCN3CCOCC3)ccc2C)cc1Cl	-11%	x	0%	-14%	-6%	2
N#Cc1cccc(NC(=O)N2CC3(CCN(C(=O)c4cc(C(F)(F)F)cc(C(F)(F)F)c4)CC3)C2)c1	x	x	-21%	x	-3%	x
O=C(CCCCCNc1nc(=S)[nH]c2ccccc12)NCCc1ccccc1	-4%	u	u	-4%	u	27
OC1CCN(c2c3c(nc4cc(-c5ccc(Cl)cc5)nn24)CCC3)CC1	-6%	18µM*	21µM*	-12%[9.24 µM]	23µM*	u
COc1cnc(-c2ccccn2)nc1NC(C)C	u	-6%	0.046µM*	u	0.13µM*	104
CC1CCC(C(C)C)C(OC(=O)Cn2c(-c3ccc(Cl)cc3)[n+](C)c3ccccc32)C1 (stereo not given)	5.8µM*	u	2.1µM*	5.8µM*	2.3µM*	-91*
Cc1ccc(-n2ncc3c(Nc4ccc5c(c4)OCCO5)ncnc32)cc1C	x	x	18µM*	x	21µM*	x
COc1ccc(C(=O)N[C@H](C(=O)Nc2nc3c(s2)CCCC3)C(C)C)cc1	-2%	0%	23µM*	1%	u	-25
COc1ccc(-c2cc(C(=O)Oc3ccccc3)c3cc(C)ccc3n2)cc1	x	x	5.2µM*	x	u	x
Cc1ccc(OCC(=O)N/N=C\c2cccn2C)c([N+](=O)[O-])c1	-11%	u	u	5%	4%	-2
Cc1ccc(C(C[N+](=O)[O-])n2nc(C)cc2C)cc1 (stereo not given)	4%	u	2.6µM*	1%	2.1µM*	-1
Cc1nc(Sc2ccc(Cl)cc2)c(C#N)c(C)c1[N+](=O)[O-]	u	u	10µM*	u	u	x
CCc1cccc(NC(=O)CCc2nc3sc4c(c3c(=O)[nH]2)CCCC4)c1	18%	-6%	10µM*	7%	8.2µM*	18
Cc1ccccc1S(=O)(=O)Cc1ccc(C(=O)N2CCN(c3ccc(F)cc3)CC2)o1	-22%	u	u	-26%	16µM*	1
CCOCCCNC(=O)c1[nH]c2cc(C)ccc2c1Sc1ccc(Cl)cc1	x	x	-21%	x	u	x
COc1ccc(Cl)cc1N=Cc1c(O)cc(C)oc1=O	4%	x	-4%	-3%	-6%	14
COc1ncnc2sc(-c3ccccc3)cc12	3%	u	-27%	-24%	-30%	-10
O=C(N/N=C/c1cc(Br)cc(Br)c1O)c1ccncc1	u	u	0.65µM*	u	2.6µM*	164
CC1CCN(C(=O)c2c(NC(=O)c3ccccc3F)sc3c2CCC(C(C)(C)C)C3)CC1 (stereo not given)	x	x	3%	x	-7%	x
COc1cc(OC)c(OC)cc1CCC(C)NC(=O)Cc1ccccc1 (stereo not given)	-7%	4%	11%	-3%	-18%	15
Cc1cccc(NC(=O)CCN2C(=O)C3C4C=CC(C4)C3C2=O)n1 (stereo not given)	21%	17%	23µM*	27%	16µM*	5
COc1ccccc1N1CCN(/N=C/c2ccc(O)c(O)c2)CC1	-9%	23%	9.2µM*	u	18µM*	9
CC(C)c1c(C(=O)NCc2cccnc2)cnn1-c1nccc(-c2ccccc2F)n1	x	x	u	x	27%[9.04 µM]	x
O=C(Nc1ccc(C(O)c2ccccc2)cc1)[C@@H]1O[C@H](CO)[C@@H](O)[C@H]1O (stereo not given in full)	18%	x	1%	19%	8%	7
CC1CCCN(c2nc(-c3ccccc3O)nc3ccccc23)C1 (stereo not given)	x	x	u	x	-30%	x
SMILES	HT1080NT lethal	ELG1 DNA repair	DT40 TDP1 no CPT	HT1080 IDH1KD tx	TDP1 cell CPT	IL1B secr inh
CCOc1ccccc1NC(=O)C(CC(C)C)NC(=O)C1CCC(C)CC1 (stereo not given)	20%	18%	u	0%	18µM*	10
COc1ccc(CC(=O)N2CCc3cc(OC)c(OC)cc3C2O)cc1OC (stereo not given)	5%	-2%	-7%	6%	-2%	-13
C=C(c1ccccc1C)[n+]1ccccc1	-2%	17%	u	6%	-24%	39
O=C(CN1CCN(S(=O)(=O)c2ccc3ccccc3c2)CC1)Nc1ccc(N2CCOCC2)cc1	-4%	u	-9%	-10%	7%	-6
COC(=O)c1cc2c(n1S(=O)(=O)c1ccc(C)cc1)C(=O)C(=O)c1[nH]cc(C(=O)OCc3ccccc3)c1-2	9.2µM*	x	1.6µM*	3.7µM*	0.82µM*	-85*
COc1ccc(-c2nc(CSc3nnc(C)n4c3cc3occc34)c(C)o2)cc1OC	x	x	12µM*	x	10µM*	x
N=C1SCC(=O)N1c1ncc(Cc2ccccc2Cl)s1	-22%	u	u	-2%	u	-102*
C#Cc1ccc2c(c1)COc1c3ccccc3nn1-2	-4%	x	u	-6%	10µM*	-7
COc1ccc(OC)c(S(=O)(=O)N(C)CC(=O)N2CCN(c3cccc(Cl)c3)CC2)c1	-13%	u	18µM*	-1%	u	2
CCOC(=O)CCCCC1C(CCCC(=O)OCC)C=NN1C (stereo not given)	18%	x	0%	1%	u	7
COc1ccc(OC)c(CN2CCN(C(=O)CCC(=O)c3cccs3)CC2)c1	3%	-22%	-3%	-1%	u	9
CCN=c1scc(-c2ccccc2)n1/N=C/c1ccccn1	u	u	3.7µM*	u	4.1µM*	-58*
Cc1onc(NC(=O)CSCC(=O)O)c1Br	3%	u	3%	14%	-15%	4
Cc1ccc(OCCCCN2CCc3ccccc3C2)cc1	-19%	-5%	u	u	-1%	u
CCS(=O)(=O)c1ccc(-c2csc(-c3ccccc3)n2)c(Cl)c1Cl	-14%	-8%	21µM*	-21%	16µM*	-12
CC(C)n1c(SCC(=O)Nc2nncs2)nnc1-c1ccco1	0%	24%	0%	23%	4%	9

Assay outcomes from PubChem BioAssay.
